High-throughput results: PubChem, National Center for Advancing Translational Sciences (NCATS)
FUS yeast rescue: rescues growth of FUS-expressing yeast | Potency, µM (series often up to 76.6 µM), actives largely listed as activators | 0.24% of 390,000 active | AID 1347120 | S. cerevisiae FUS-expressing, growth rescue, OD600, 24 h;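 further: plate controls were DMSO vehicle for no effect and reference control for full effect; nearly all actives have a fitted effect of over 55% in size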
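FUS-expressing yeast, raffinose-pregrown, induced in 2% galactose minimal medium at OD 0.005; compounds in a dilution series, 24hr at 30C. Growth restoration read as absorbance at 600 nm. CP55940 positive control, DMSO negative.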
Abeta rescue: compounds reversing amyloid beta toxicity in yeast | Potency, µM (highest dose often 46.1 µM), actives largely listed as activators | AID 1347071 | yeast expressing A-beta42, growth rescue, OD600, 48 h; response scale: 0% DMSO, 100% iron-clioquinol control | 0.063% of 410,000 active; further: nearly all actives have a fitted effect of over 55% in size
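Yeast growth medium received pinned compounds, then yeast cells expressing toxic A-beta were added; plates incubated at 30 C for 48 hr. Growth read as absorbance at 600 nm, normalized to DMSO and equimolar FeCl3 plus clioquinol controls.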
TDP43 rescue: inhibitors of TDP-43 toxicity in yeast; TDP-43 expressing yeast growth rescue, BacTiter-Glo, 24 h; Potency, µM (doses to about 46.1 µM), for the others: at the top dose growth rescue (activation), usual class: activators; 1.8% of 410,000 active; AID 652104; further: % of control where 0% means no effect; nearly all actives have a fitted effect of over 50% in size
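Luminescence from BacTiter-Glo reports growth of TDP-43-expressing yeast after 24 hr at 30 deg C with compound. Cells were raffinose-pregrown to mid-log, then seeded in galactose medium at OD600=0.02.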
Mito fusion act: blocks mitochondrial division or promotes mitochondrial fusion; Potency, µM (highest dose often 46.1 µM), for the others: at the highest dose growth rescue (activation), actives largely listed as activators; 0.23% of 320,000 active; S. cerevisiae fusion-defective mutant growth rescue, CellTiterGlo 48 h; further: % of control where 0% means no effect; nearly all actives have a fitted effect of over 45% in size
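Read-out: ATP-based luminescence (CellTiterGlo, 10 min ambient) reporting growth of fusion-defective ts yeast after 48 hours at 37C on glycerol/ethanol YPEG medium in the presence of compound.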
aSyn rescue: rescues yeast growth from alpha-synuclein toxicity. Yeast expressing alpha-synuclein, growth rescue, BacTiter-Glo, 24 h. Potency, µM (highest dose often 46.1 µM), without a hit: top-dose growth rescue (activation), actives largely listed as activators. 0.14% of 370,000 active. AID 652106; further: % of control where 0% means no effect; nearly all actives have a fitted effect of over 65% in size
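Galactose-induced alpha-syn yeast (OD600=0.02, raffinose-pregrown) + pinned cpd, 24 hr, 30 deg C; growth by BacTiter-Glo luminescence. Growth restoration scores as activation.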
Active calls of the source: *; i = inactive; ? = inconclusive; nt = no result given; [ ] = another dose, or the depositor's remark. Sampled rows, rich in hits. Any-hit rate of the full collection: about 2.2%. The call rests on the fitted dose curve; in most records, active means well fitted curve in the direction sought with a large enough effect; inconclusive means small, poorly fitted or top-dose-only effect, or another doubt; inactive means no such curve, though single readings can be large; an effect the other way counts as inactive or inconclusive. Potency means the concentration at half of the fitted maximal effect.

SMILES	FUS yeast rescue	Abeta rescue	TDP43 rescue	Mito fusion act	aSyn rescue
O=C1NC2(CCCc3ccccc32)C(=O)N1CCOc1ccc(Br)cc1 (stereo not given)	i	i	2.0%	7.2%	1.3%
O=C(NCc1ccccc1)c1cccc2c(-c3cccnc3)coc12	i	i	?	nt	0.3%
CC(NC(=S)Nc1cccc(C(F)(F)F)c1)C(C)(C)C (stereo not given)	i	12.6µM*	18.6%	5.9%	-33.8%
Cc1ccc(S(=O)(=O)n2ccc(-c3c(-c4ccc(F)cc4)noc3C)n2)cc1	i	nt	nt	nt	nt
N/C(Cc1ccc([N+](=O)[O-])cc1)=N\OC(=O)c1ccccc1F	i	i	11.2µM*	-1.1%	1.4%
Cc1cc(S(=O)(=O)c2ccc(Cl)cc2)nc(S(=O)(=O)c2ccc(Cl)cc2)c1C#N	i	i	3.55µM*	nt	-73.4%
Nc1nc(N)c2snnc2n1	nt	nt	nt	nt	3.2%
CCOC(=O)N1CCC(N(CCN(C)C)C(=S)Nc2ccc(Oc3ccccc3)cc2)CC1	i	i	20.3%	-2.9%	20µM*
CCCCCCCC/C=C\CCCCCCCC(=O)NCCc1ccc(O)c(O)c1	?	i	22.4µM*	?	?
NC(=S)NN=C1CCC(C2CCCCC2)CC1 (stereo not given)	i	3.16µM*	18.4%	nt	-7.7%
CC1(Cc2cccc(C(F)(F)F)c2)C(=O)Nc2c(Cl)ccc(Cl)c21 (stereo not given)	i	i	-17.3%	nt	-26.4%
Cc1ccc(S(=O)(=O)n2ccc(-c3c(-c4ccc(Cl)cc4)noc3C)n2)cc1	i	nt	nt	nt	nt
COC(=O)CS(=O)(=O)c1nnc([C@H](Cc2ccccc2)NC(=O)OC(C)(C)C)o1	nt	i	35.5µM*	-0.9%	-21.3%
CN(C)S(=O)(=O)Oc1ccsc1C(=O)Nc1cccc(Cl)c1Cl	i	i	17.8µM*	12.7%	8.7%
Cc1c(NS(=O)(=O)c2ccc3c(c2)OCCO3)cccc1-c1nc2cccnc2s1	i	i	35.5µM*	20.4%	?
O=C(NCc1ccc2c(c1)OCO2)c1ccc(COc2cc(Cl)ccc2Cl)o1	i	i	?	14.1µM*	6.9%
Cc1cc(Br)c(NC(=O)COC(=O)C2CCCCC2)c(Br)c1	i	i	15.8µM*	nt	-0.3%
C=C1C=C(C(F)F)n2ncc(C(=O)N3CCN(c4ccccn4)CC3)c2N1	nt	nt	nt	nt	-5.0%
O=C(COc1ccc(Cl)cc1Br)OCC(=O)c1ccc[nH]1	i	i	12.6%	nt	4.2%
CCn1c(C)c(C)c2cc(C(=O)N3CCCC3)ccc21	i	i	-10.6%	0.4%	-1.5%
Cc1ccc(-n2c(SCc3nc4ccccc4[nH]3)nnc2-c2ccccn2)cc1	i	nt	nt	nt	nt
COc1ccccc1CNC(=O)C(=O)NCC(c1cccs1)S(=O)(=O)c1ccc(F)cc1 (stereo not given)	28.2µM*	i	6.6%	nt	nt
CCC(C)(C)NC(=S)Nc1ccccc1C	i	12.6µM*	0.0%	4.7%	-12.5%
O=C(O)c1cc2c(s1)-c1ccccc1OC2	i	i	31.6µM*	23.3%	-4.1%
CCc1ccc(C(C)NC(=S)NC2CCCCC2)cc1 (stereo not given)	i	10µM*	?	-16.4%	-16.3%
SMILES	FUS yeast rescue	Abeta rescue	TDP43 rescue	Mito fusion act	aSyn rescue
CCC(=O)NC(=S)Nc1ccc(NC(=O)COc2ccc(Cl)c(C)c2)cc1	i	i	4.4%	-3.8%	-1.9%
Clc1ccccc1/C=N/NC1=Nc2cccc3cccc1c23	nt	i	26.6%	0.1%	-2.3%
COc1ccc(S(=O)(=O)NCCSCc2ccccc2C)cc1Br	i	i	15.8µM*	5.9%	?
CCC1=Nc2cc(C(=O)N3CCCCC3)ccc2Sc2ccc(C)cc21	i	i	14.8%	12.2%	12.0%
Cc1cccc(N2CCN(C(=O)c3ccc4ncsc4c3)CC2)c1C	i	i	11.2µM*	5.9%	22.4%
CCCCOc1ccc(CC(=O)N(C)OC)cc1	nt	nt	nt	nt	9.0%
COc1cccc(CNc2ccc(S(N)(=O)=O)cc2)c1OCc1ccccc1F	i	i	10.3%	2.3%	6.7%
Cc1nc2sc(C(N)=O)c(N)c2c(-c2ccc(Br)cc2)c1C(=O)Nc1ccc(Cl)cc1	?	i	22.4µM*	nt	nt
Cc1cc(OCC(=O)NNC(=S)NC(=O)c2ccc(Br)o2)ccc1Cl	i	?	20µM*	2.4%	?
COc1ccc(/C=C/C(=O)c2c(O)c(OC)c3occc3c2OC)cc1OC	nt	nt	nt	nt	-6.2%
O=C(CSc1nc(-c2ccccc2)nc2cc(=O)[nH]n12)Nc1ccccc1	i	i	-3.9%	nt	nt
CCN(CCCNc1cc2c(c(N)c1S(=O)(=O)O)C(=O)c1ccccc1C2=O)c1ccccc1	i	i	-6.8%	nt	-10.0%
Cc1cnc(C(=O)OC(C(=O)Nc2cc(C(F)(F)F)ccc2Cl)c2ccccc2)cn1 (stereo not given)	i	?	17.8µM*	-8.4%	1.8%
CC1(C(=O)Nc2cnc3ccccc3c2)CCN1C(=O)CC(c1ccccc1)c1ccccc1 (stereo not given)	?	i	17.8µM*	nt	0.9%
CC(=O)Nc1ccc(S(=O)(=O)N2CCC(N3CCCCCC3)CC2)cc1	i	i	-17.9%	-1.6%	-0.9%
COc1ccccc1-c1cc(C(F)(F)F)nc(S(=O)(=O)CCCC(=O)Nc2cccnc2Cl)n1	i	i	12.6µM*	10.1%	-0.1%
Cc1onc(-c2ccc(Cl)cc2)c1-c1ccn(S(=O)(=O)c2ccccc2Cl)n1	i	nt	nt	nt	nt
O=C(NC(=S)N1CCN(c2ccc(C(F)(F)F)cc2[N+](=O)[O-])CC1)c1cccs1	nt	i	20µM*	19.0%	-3.3%
Clc1ccc([C@H]2OC[C@@]3(CNCCc4c[nH]c5ccccc45)CS[C@H](c4ccc(Cl)cc4)N23)cc1	i	nt	nt	nt	nt
Cc1ccc(CSC2=Nc3ccccc3C3=NC(CCC(=O)NCCc4ccccc4)C(=O)N23)cc1 (stereo not given)	i	i	31.6µM*	nt	nt
